An excerpt weighted towards active compounds, which were near 5.2% of everything screened.
mIDH1 inhibitor – human IDH1 R132H inhibition. Potency, µM (doses to about 76.6 µM), hits mostly inhibitors. 390,000 compounds, 0.093% hits. O75874. IDH1-R132H enzyme, NADPH consumption, diaphorase/resazurin fluorescence. AID 602179; further: nearly all actives have a fitted effect of over 65% in size
Target sequence (O75874 whole entry R132H, stated change not applied): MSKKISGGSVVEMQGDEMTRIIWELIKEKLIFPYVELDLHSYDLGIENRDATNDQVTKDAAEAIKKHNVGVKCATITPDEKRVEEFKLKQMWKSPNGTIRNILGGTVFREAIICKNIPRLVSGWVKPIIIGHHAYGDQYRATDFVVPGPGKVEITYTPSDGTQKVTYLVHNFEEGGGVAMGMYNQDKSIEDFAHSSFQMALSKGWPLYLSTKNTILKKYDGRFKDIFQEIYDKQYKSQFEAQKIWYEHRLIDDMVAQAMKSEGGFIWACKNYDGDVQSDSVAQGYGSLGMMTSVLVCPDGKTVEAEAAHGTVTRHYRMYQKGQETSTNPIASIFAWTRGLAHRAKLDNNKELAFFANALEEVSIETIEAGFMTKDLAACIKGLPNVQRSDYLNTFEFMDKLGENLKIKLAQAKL
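IDH1-R132H (0.5 ug/mL) preincubated 30 min with compound, then NADPH (0.016 mM) and alpha-KG (2 mM) added; 80 min at RT, pH 7.5. Remaining NADPH coupled via diaphorase/resazurin to fluorescence (540/590 nm); concentration-response curves normalized to no-enzyme control.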
Sfp inh – inhibitors of Bacillus subtilis Sfp phosphopantetheinyl transferase | Q9F4F7 | Biochemical Sfp PPTase activity, qHTS | Potency, µM, hits mostly inhibitors | 310,000 compounds, 3.5% hits | AID 1490;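 further: the enzyme is Sfp with the accession as filed and its product quenches rhodamine fluorescence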
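Fluorescence-quenching assay with 15 nM Sfp, 5 uM rhodamine-CoA and 12.5 uM BHQ-2-labelled ybbR peptide in pH 7.6 Hepes/MgCl2 buffer. Enzyme was pre-incubated with compound for 15 min at room temperature. Rate was taken from the 30-min fluorescence change (525/598 nm).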
TrxR1 inh – blocks rat thioredoxin reductase 1; O89049; recombinant rTrxR1, NADPH fluorescence consumption, selenite substrate; Potency, µM (top dose mostly 114 µM), hits mostly inhibitors; 390,000 compounds, 1% hits; further: nearly all actives have a fitted effect of over 65% in size
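Rat TrxR1 (90 nM in the dispensed reagent) was pre-reduced with 400 uM NADPH for 5 min at room temperature, then incubated with compound for 15 min. After 400 uM selenite was added, NADPH fluorescence (Ex 340/Em 450 nm) was followed for 8 min.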
TrxR1 substrate – substrates of rat thioredoxin reductase 1. purified TrxR1 substrate turnover, NADPH consumption readout. Potency, µM (top dose mostly 114 µM). 390,000 compounds, 0.01% hits. O89049; further: nearly all actives have a fitted effect of over 50% in size
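Rat TrxR1, dispensed at 90 nM, was prereduced with 400 uM NADPH (final) for 5 min at ~22 deg C, then incubated with compound 15 min before 400 uM selenite. A first-read NADPH fluorescence drop versus no-compound background flagged substrates.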
PLK1 PBD inh – inhibitors of human PLK1 polo-box domain binding | Potency, µM, usual class: inhibitors | Plk1 PBD binding of FITC phosphopeptide, fluorescence polarization | P53350 | 360,000 compounds, 2.8% hits | AID 720504; further: series mostly up to about 57 µM; nearly all actives have a fitted effect of over 65% in size
VDR inhibitor – inhibitors of human vitamin D receptor | P11473 | VDR-SRC2-3 peptide fluorescence polarization, 2 h | Potency, µM, most hits filed as inhibitors | 400,000 compounds, 0.93% hits
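FP read-out; VDR + SRC2-3 coactivator peptide; 23 nl compound by pintool; 2 h RT incubation; reagents held at 4 deg C, protected from light.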
Sfp inh conf – confirmation of Bacillus subtilis Sfp PPTase inhibitors; shares compounds with Sfp inh; Sfp PPTase enzymatic assay, qHTS titration; Potency, µM (titrated, usually from 114 µM), actives largely listed as inhibitors; 380 compounds, 79% hits; AID 2701
VDR inh confirm – inhibits human vitamin D receptor, primary hit validation | shares compounds with VDR inhibitor | VDR-coactivator inhibition assay, qHTS confirmation | Potency, µM, hits mostly inhibitors | 840 compounds, 89% hits
VDR FP fluor – VDR (human) coactivator binding inhibition, fluorescein polarization; shares compounds with VDR inhibitor; VDR-coactivator binding, fluorescein fluorescence polarization; Potency, µM (doses to about 57.1 µM), most hits filed as inhibitors; 840 compounds, 48% hits
VDR bla – confirmation of human vitamin D receptor inhibitors in reporter cells | Potency, µM (titrated, usually from 46.1 µM), actives largely listed as inhibitors | VDR beta-lactamase reporter cells, FRET ratio; cells co-treated with VDR agonist LG190178 | AID 602202 | shares compounds with VDR inhibitor | 840 compounds, 23% hits
VDR viability – cytotoxic in counter-screen for VDR inhibitors; cytotoxicity counter-screen, cell viability, qHTS; Potency, µM (titrated, usually from 48.3 µM), actives largely listed as cytotoxic; shares compounds with VDR inhibitor; 840 compounds, 18% hits; AID 602204; further: nearly all actives have a fitted effect of over 75% in size
TbPYK confirm – Trypanosoma brucei pyruvate kinase inhibition, cherry-pick confirmation | shares compounds with PLK1 PBD inh | Potency, µM (top dose mostly 76.9 µM), usual class: inhibitors | 890 compounds, 67% hits | recombinant TbPYK, Kinase-Glo ATP luminescence | AID 720569; further: nearly all actives have a fitted effect of over 70% in size
TbPYK orthogonal – inhibits T. brucei pyruvate kinase in orthogonal ADP-Glo assay; Potency, µM (doses to about 76.9 µM), most hits filed as inhibitors; recombinant TbPYK, ADP-Glo luminescence, 60 min; AID 720584; shares compounds with PLK1 PBD inh; 890 compounds, 62% hits; further: nearly all actives have a fitted effect of over 75% in size
A number is an active result; i = inactive; ? = inconclusive; nt = no result given; [ ] = another dose, or the depositor's remark. The call rests on the fitted dose curve; in most records, active means well fitted curve in the direction sought with a large enough effect; inconclusive means small, poorly fitted or top-dose-only effect, or another doubt; inactive means no such curve, though single readings can be large; an effect the other way counts as inactive or inconclusive.

SMILES | mIDH1 inhibitor | Sfp inh | TrxR1 inh | TrxR1 substrate | PLK1 PBD inh | VDR inhibitor | VDR inh confirm | VDR FP fluor | VDR bla | VDR viability | others
CC1C(=O)N(Cc2cn(CCC3OCCCO3)nn2)CCS(=O)(=O)N1Cc1ccc(-c2ccc(Cl)nc2)cc1 (stereo not drawn) | i | nt | nt | nt | i | nt | nt | nt | nt | nt
Cc1ccc(C(O)c2ncc(-c3cccc4ccccc34)[nH]2)c(C)c1 (stereo not drawn) | nt | nt | nt | nt | i | nt | nt | nt | nt | nt
COc1cc2c(cc1OC)C(c1ccccc1)CC2=O (stereo not drawn) | i | i | i | i | i | i | nt | nt | nt | nt
CCC(=O)Nc1nnc(S(=O)(=O)N(C)Cc2ccc(Cl)cc2)s1 | i | nt | i | i | nt | i | nt | nt | nt | nt
C#CCOc1c(Cl)cc(/C=C2/C(=O)ON=C2C)cc1OCC | i | 79.4µM | ? | i | 5.97µM | ? | 7.94 | 7.94µM | i | i
COc1ccc2nc(SCC(=O)N3CCCCC3)c(C#N)cc2c1 | i | i | i[11.4 µM] | i | i | i | nt | nt | nt | nt
Cc1ccc(CN2C(=O)C(=O)c3cc(Br)cc(C)c32)cc1 | ? | nt | i | i | nt | 18µM | 7.1 | 10µM | i | i
CN(C)c1ccc(C(=S)N2CCN(Cc3ccccc3)CC2)cc1 | i | 2.24µM | i | i | 4.23µM | 50.1µM | nt | nt | nt | nt | Sfp inh conf=11.8µM;TbPYK confirm=5.01µM;TbPYK orthogonal=4.47µM
CCOc1cc(/C=C2/C(=O)ON=C2C)ccc1OCc1ccc(F)cc1 | i | 50.1µM | ? | i | ? | 79.4µM | ? | i | i | i
Cc1oc2c(C)c(O)ccc2c(=O)c1-c1ccc2ccccc2n1 | i | i | i | i | i | i | nt | nt | nt | nt
O=C(/C=C/c1cccnc1)c1ccc(F)c(F)c1 | i | 63µM | ? | i | i | 45µM | ? | 8.9µM | ? | ?
O=[N+]([O-])c1cc(-c2nc(-c3ccccc3)no2)ccc1NC1CCCC1 | i | nt | i | i | nt | i | nt | nt | nt | nt
NCCCC[C@H](NC(=O)[C@H](CCCN=C(N)N)NC(=O)[C@H](CO)NC(=O)[C@H](CCCN=C(N)N)NC(=O)[C@@H](N)Cc1ccc(O)cc1)C(=O)N[C@@H](Cc1ccc(O)cc1)C(=O)N[C@@H](CO)C(=O)N[C@@H](CO)C(=O)N[C@@H](Cc1c[nH]c2ccccc12)C(=O)N[C@@H](Cc1ccc(O)cc1)C(=O)O | nt | i | nt | nt | nt | i | nt | nt | nt | nt
O=C(/C=C/c1ccc([N+](=O)[O-])cc1)c1cccnc1 | i | 18µM | 32µM | i | ? | 56µM | 24 | 8.9µM | i | ?
COc1cc(OC)c(/C=C/c2nccc3ccccc23)c(OC)c1 | nt | nt | i | i | nt | nt | 8.91 | 1.58µM | 20.6µM | ?
O=C(CNC(=S)N(Cc1ccccc1Cl)C1CCCC1)NCCN1CCOCC1 | i | i | i | i | i | i | nt | nt | nt | nt
CSCC[C@H](NC(=O)[C@H](Cc1ccccc1)NC(=O)[C@H](Cc1cnc[nH]1)NC(=O)CNC(=O)[C@@H](NC(=O)[C@H](C)NC(=O)[C@H](Cc1c[nH]c2ccccc12)NC(=O)[C@H](CC(C)C)NC(=O)[C@H](CC(N)=O)NC(=O)CN)[C@@H](C)O)C(N)=O | nt | i | nt | nt | nt | i | nt | nt | nt | nt
CC1=NOC(=O)/C1=C\c1ccc(-c2ccc(Cl)cc2Cl)o1 | ? | 44.7µM | ? | i | 0.423µM | 22.4µM | 3.77 | 2.24µM | ? | ?
CC(=O)Nc1cccc(C(=O)/C=C/c2ccc(C)cc2)c1 | i | i | ? | i | i | 25µM | 21 | ? | ? | ?
C#CCOc1ccc(/C=C2/C(=O)ON=C2C)cc1Cl | i | ? | i | i | 2.12µM | 44.7µM | 5.97 | ? | i | i
CCOC(=O)c1ccc2[nH]c3c(c2c1)CCCC3 | i | i | i | i | i | i | nt | nt | nt | nt

Compound activity: PubChem, National Center for Advancing Translational Sciences (NCATS)
